# Test results as given in PMC9911399, “Two distinct binding modes provide the RNA-binding protein RbFox with extraordinary sequence specificity”.
# Where a chain is given by its changes, count along the chain named. Over roughly 16,000 sequences, “ka relative to ugcaugu” has its median near 0.096; the highest 2% begin near 0.35. For the sample, the highest values were picked, then their nearest neighbours and some sequences at random.
# T1: RBFOX1 RRM RbFoxmut (Fox-RRM*) (Homo sapiens, UniProt Q9NWB1 109-208, R118D;E147R;N151S;E152T)
# T1 sequence: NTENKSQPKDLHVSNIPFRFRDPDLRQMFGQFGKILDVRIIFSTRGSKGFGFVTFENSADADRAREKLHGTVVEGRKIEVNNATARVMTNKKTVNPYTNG
# B1: UGUACAC (DNA:RNA)
# RNA: GGGAGACCGGAAUUCAGAUUGUCCUGUACACUUAAAUCCCGUCGUAGCCACCA
# DNA 1: CAATCTGAATTCCGGTCTCCC
# DNA 2: TGGTGGCTACGACGGGATT
# B2: GUCUCAC (DNA:RNA)
# RNA: B1 RNA with U25G, G26U, U27C, A28U
# DNA 1: CAATCTGAATTCCGGTCTCCC
# DNA 2: TGGTGGCTACGACGGGATT
# B3: GGGUCUA (DNA:RNA)
# RNA: B1 RNA with U25G, U27G, A28U, A30U, C31A
# DNA 1: CAATCTGAATTCCGGTCTCCC
# DNA 2: TGGTGGCTACGACGGGATT
# B4: UAACUCU (DNA:RNA)
# RNA: B1 RNA with G26A, U27A, A28C, C29U, A30C, C31U
# DNA 1: CAATCTGAATTCCGGTCTCCC
# DNA 2: TGGTGGCTACGACGGGATT
# B5: UCUGACU (DNA:RNA)
# RNA: B1 RNA with G26C, A28G, C29A, A30C, C31U
# DNA 1: CAATCTGAATTCCGGTCTCCC
# DNA 2: TGGTGGCTACGACGGGATT
# B6: AACCUGA (DNA:RNA)
# RNA: GGGAGACCGGAAUUCAGAUUGUCCAACCUGAUUAAAUCCCGUCGUAGCCACCA
# DNA 1: CAATCTGAATTCCGGTCTCCC
# DNA 2: TGGTGGCTACGACGGGATT
# B7: CAACUCG (DNA:RNA)
# RNA: B6 RNA with A25C, C27A, G30C, A31G
# DNA 1: CAATCTGAATTCCGGTCTCCC
# DNA 2: TGGTGGCTACGACGGGATT
# B8: UGUGUUC (DNA:RNA)
# RNA: B1 RNA with A28G, C29U, A30U
# DNA 1: CAATCTGAATTCCGGTCTCCC
# DNA 2: TGGTGGCTACGACGGGATT
# B9: CACUGAA (DNA:RNA)
# RNA: B6 RNA with A25C, C28U, U29G, G30A
# DNA 1: CAATCTGAATTCCGGTCTCCC
# DNA 2: TGGTGGCTACGACGGGATT
# B10: UUCCUUC (DNA:RNA)
# RNA: B6 RNA with A25U, A26U, G30U, A31C
# DNA 1: CAATCTGAATTCCGGTCTCCC
# DNA 2: TGGTGGCTACGACGGGATT
# B11: GGUAUGC (DNA:RNA)
# RNA: B1 RNA with U25G, C29U, A30G
# DNA 1: CAATCTGAATTCCGGTCTCCC
# DNA 2: TGGTGGCTACGACGGGATT
# B12: GUUAUGC (DNA:RNA)
# RNA: B1 RNA with U25G, G26U, C29U, A30G
# DNA 1: CAATCTGAATTCCGGTCTCCC
# DNA 2: TGGTGGCTACGACGGGATT
# B13: UUAUGCU (DNA:RNA)
# RNA: B1 RNA with G26U, U27A, A28U, C29G, A30C, C31U
# DNA 1: CAATCTGAATTCCGGTCTCCC
# DNA 2: TGGTGGCTACGACGGGATT
# B14: GGAUGCU (DNA:RNA)
# RNA: B1 RNA with U25G, U27A, A28U, C29G, A30C, C31U
# DNA 1: CAATCTGAATTCCGGTCTCCC
# DNA 2: TGGTGGCTACGACGGGATT
# B15: CGUAUGC (DNA:RNA)
# RNA: B1 RNA with U25C, C29U, A30G
# DNA 1: CAATCTGAATTCCGGTCTCCC
# DNA 2: TGGTGGCTACGACGGGATT
# B16: GUAUGCU (DNA:RNA)
# RNA: GGGAGACCGGAAUUCAGAUUGUCCGUAUGCUUUAAAUCCCGUCGUAGCCACCA
# DNA 1: CAATCTGAATTCCGGTCTCCC
# DNA 2: TGGTGGCTACGACGGGATT
# B17: GAGCUUG (DNA:RNA)
# RNA: B6 RNA with A25G, C27G, G30U, A31G
# DNA 1: CAATCTGAATTCCGGTCTCCC
# DNA 2: TGGTGGCTACGACGGGATT
# B18: UGUGGCA (DNA:RNA)
# RNA: B1 RNA with A28G, C29G, A30C, C31A
# DNA 1: CAATCTGAATTCCGGTCTCCC
# DNA 2: TGGTGGCTACGACGGGATT
# B19: CUAUUUC (DNA:RNA)
# RNA: B16 RNA with G25C, G29U, C30U, U31C
# DNA 1: CAATCTGAATTCCGGTCTCCC
# DNA 2: TGGTGGCTACGACGGGATT
# B20: AGUCAAC (DNA:RNA)
# RNA: B1 RNA with U25A, A28C, C29A
# DNA 1: CAATCTGAATTCCGGTCTCCC
# DNA 2: TGGTGGCTACGACGGGATT
# B21: AAUGCAG (DNA:RNA)
# RNA: B1 RNA with U25A, G26A, A28G, C31G
# DNA 1: CAATCTGAATTCCGGTCTCCC
# DNA 2: TGGTGGCTACGACGGGATT
# B22: UUGCAUG (DNA:RNA)
# RNA: B6 RNA with A25U, A26U, C27G, U29A, G30U, A31G
# DNA 1: CAATCTGAATTCCGGTCTCCC
# DNA 2: TGGTGGCTACGACGGGATT
# B23: GCGUGCA (DNA:RNA)
# RNA: B16 RNA with U26C, A27G, U31A
# DNA 1: CAATCTGAATTCCGGTCTCCC
# DNA 2: TGGTGGCTACGACGGGATT
# B24: UUGCGUC (DNA:RNA)
# RNA: B16 RNA with G25U, A27G, U28C, C30U, U31C
# DNA 1: CAATCTGAATTCCGGTCTCCC
# DNA 2: TGGTGGCTACGACGGGATT
# B25: GUGCAGA (DNA:RNA)
# RNA: B6 RNA with A25G, A26U, C27G, U29A
# DNA 1: CAATCTGAATTCCGGTCTCCC
# DNA 2: TGGTGGCTACGACGGGATT
# B26: UUGCAGA (DNA:RNA)
# RNA: B6 RNA with A25U, A26U, C27G, U29A
# DNA 1: CAATCTGAATTCCGGTCTCCC
# DNA 2: TGGTGGCTACGACGGGATT
# B27: GUUCAUC (DNA:RNA)
# RNA: B16 RNA with A27U, U28C, G29A, C30U, U31C
# DNA 1: CAATCTGAATTCCGGTCTCCC
# DNA 2: TGGTGGCTACGACGGGATT
# B28: UUGCAUA (DNA:RNA)
# RNA: B6 RNA with A25U, A26U, C27G, U29A, G30U
# DNA 1: CAATCTGAATTCCGGTCTCCC
# DNA 2: TGGTGGCTACGACGGGATT
# B29: GUGCAUC (DNA:RNA)
# RNA: B16 RNA with A27G, U28C, G29A, C30U, U31C
# DNA 1: CAATCTGAATTCCGGTCTCCC
# DNA 2: TGGTGGCTACGACGGGATT
# B30: GUGCAUA (DNA:RNA)
# RNA: B6 RNA with A25G, A26U, C27G, U29A, G30U
# DNA 1: CAATCTGAATTCCGGTCTCCC
# DNA 2: TGGTGGCTACGACGGGATT
# B31: UCUUGCA (DNA:RNA)
# RNA: B16 RNA with G25U, U26C, A27U, U31A
# DNA 1: CAATCTGAATTCCGGTCTCCC
# DNA 2: TGGTGGCTACGACGGGATT
# B32: UUGCAUC (DNA:RNA)
# RNA: B1 RNA with G26U, U27G, A28C, C29A, A30U
# DNA 1: CAATCTGAATTCCGGTCTCCC
# DNA 2: TGGTGGCTACGACGGGATT
# B33: GUGCAUG (DNA:RNA)
# RNA: B16 RNA with A27G, U28C, G29A, C30U, U31G
# DNA 1: CAATCTGAATTCCGGTCTCCC
# DNA 2: TGGTGGCTACGACGGGATT
# Biological target: T1, RBFOX1 RRM RbFoxmut (Fox-RRM*)
# Assay: EMSA; HiTS-Eq, 1 nM pool, 10 min; buffer printed only for the single-RNA assays: 10 mM Tris pH 7.5, 150 mM NaCl, 3.4 mM EDTA, 0.001% NP-40, 30 C
# Conditions: tags: His6 N-terminal (pET28a); label: 5' 32P
# Procedure, shortened: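 Purified RbFox RRM (wild type or mutant) was equilibrated for 10 min in 50 µL with 1 nM of a 5′-radiolabelled pool of RNA with 7 randomized nucleotides, its flanks annealed to DNA oligonucleotides, across increasing protein concentrations. Free RNA was separated by 8% native PAGE, excised, reverse-transcribed, PCR-barcoded and sequenced on an Illumina HiSeq 2500. Relative association constants came from read-count changes of each variant against the control reaction, normalised to the cognate motif.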
row,Binder,binding signal
1,B1,0.0562 KA relative to UGCAUGU
2,B2,0.0695 KA relative to UGCAUGU
3,B3,0.1 KA relative to UGCAUGU
4,B4,0.0488 KA relative to UGCAUGU
5,B5,0.0694 KA relative to UGCAUGU
6,B6,0.0413 KA relative to UGCAUGU
7,B7,0.142 KA relative to UGCAUGU
8,B8,0.108 KA relative to UGCAUGU
9,B9,0.0869 KA relative to UGCAUGU
10,B10,0.0735 KA relative to UGCAUGU
11,B11,0.398 KA relative to UGCAUGU
12,B12,0.21 KA relative to UGCAUGU
13,B13,0.13 KA relative to UGCAUGU
14,B14,0.142 KA relative to UGCAUGU
15,B15,0.325 KA relative to UGCAUGU
16,B16,0.402 KA relative to UGCAUGU
17,B17,0.253 KA relative to UGCAUGU

row,Binder,binding signal
1,B18,0.136 KA relative to UGCAUGU
2,B19,0.0582 KA relative to UGCAUGU
3,B20,0.0571 KA relative to UGCAUGU
4,B21,0.103 KA relative to UGCAUGU
5,B22,0.909 KA relative to UGCAUGU
6,B23,0.225 KA relative to UGCAUGU
7,B24,0.126 KA relative to UGCAUGU
8,B25,0.12 KA relative to UGCAUGU
9,B26,0.108 KA relative to UGCAUGU
10,B27,0.0631 KA relative to UGCAUGU
11,B28,0.23 KA relative to UGCAUGU
12,B29,0.566 KA relative to UGCAUGU
13,B30,0.153 KA relative to UGCAUGU
14,B31,0.205 KA relative to UGCAUGU
15,B32,0.432 KA relative to UGCAUGU
16,B33,1.39 KA relative to UGCAUGU
